# From PubChem BioAssay (NCATS)
# “And” between values parts separate entries of the source, which are not always exact repeats. Equal values may be shown once. Unmarked numbers belong to inactive results. Results filed as inconclusive are left out. Entries that show only a call come without a potency. The source made the active and inactive calls. Unless noted, the call rests on the fitted dose curve; in most records, active means well fitted curve in the direction sought with a large enough effect; inconclusive means small, poorly fitted or top-dose-only effect, or another doubt; inactive means no such curve, though single readings can be large; an effect the other way counts as inactive or inconclusive.
# Columns and labels:
# [1] = qHTS to identify inhibitors of the type 1 interferon - major histocompatibility complex class I in skeletal muscle: primary screen against the NCATS Mechanism Interrogation Plate v5.0 (MIPE) Libary (AID 1347411); further: nearly all actives have a fitted effect of over 65% in size
# Summary of the method: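 Immortalized human C25cl48 myoblasts with HiBit knocked into endogenous HLA-B*08:01 were stimulated with 4.0 ng/ml IFN-beta and exposed to compounds (11-point 1:3 titration, top 46 uM final) for 24 hrs at 37 C; HiBiT lytic luminescence measured.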
# [2] = molecular target: Glutathione peroxidase 1 (Homo sapiens) (UniProt P07203); assay: Primary qHTS Assay for Inhibitors of Recombinant Selenoprotein Glutathione Peroxidase 1 (GPX1) (AID 1845191); further: nearly all actives have a fitted effect of over 65% in size; further: potency means the concentration at half of the fitted maximal effect
# Glutathione peroxidase 1 (Homo sapiens), sequence (P07203 whole entry, looked up): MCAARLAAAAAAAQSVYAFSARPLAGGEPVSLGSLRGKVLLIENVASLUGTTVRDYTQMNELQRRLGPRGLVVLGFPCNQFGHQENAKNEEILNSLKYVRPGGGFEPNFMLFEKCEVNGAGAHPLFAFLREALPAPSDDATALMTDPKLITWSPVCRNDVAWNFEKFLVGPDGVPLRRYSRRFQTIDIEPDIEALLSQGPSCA
# Summary of the method: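 GR-coupled assay: compounds preincubated 30 min at room temperature with GPX1, then reaction started with CHP; final 10 nM GPX1, 1 mM GSH, 0.5 mM CHP, 0.5 mM NADPH, 100 nM GR, 0.01% BSA, pH 7.5 Tris buffer. NADPH fluorescence (340/450 nm) read at 0 and 15 min.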
# [3] = molecular target: Phospholipid hydroperoxide glutathione peroxidase GPX4 (Homo sapiens) (UniProt P36969); assay: Primary qHTS Assay for Inhibitors of Recombinant Selenoprotein Glutathione Peroxidase 4 (GPX4) (AID 1845192); conditions: outcome: dose series up to 50 µM unless noted; further: nearly all actives have a fitted effect of over 65% in size; further: potency means the concentration at half of the fitted maximal effect
# Phospholipid hydroperoxide glutathione peroxidase GPX4 (Homo sapiens), sequence (P36969 whole entry, looked up): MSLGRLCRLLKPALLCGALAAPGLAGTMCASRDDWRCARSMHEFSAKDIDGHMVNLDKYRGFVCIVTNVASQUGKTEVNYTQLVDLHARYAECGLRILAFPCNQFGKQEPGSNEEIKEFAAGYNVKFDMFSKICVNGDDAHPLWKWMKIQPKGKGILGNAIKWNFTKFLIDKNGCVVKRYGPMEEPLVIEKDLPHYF
# Summary of the method: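 GR-coupled assay: recombinant GPX4 preincubated 30 min with compound at room temperature; final 200 nM GPX4, 1 mM GSH, 0.5 mM cumene hydroperoxide, 0.5 mM NADPH, 100 nM GR, 0.01% BSA, pH 7.5 Tris. NADPH fluorescence (340/450 nm) read at 0 and 15 min.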
# [4] = Primary qHTS for inhibitors of nuclear receptor binding SET domain protein 2 (NSD2) in an isogenic RCH-ACV NSD2 p.E1099K mutant (9B) (AID 1645876); further: nearly all actives have a fitted effect of over 70% in size; further: potency means the concentration at half of the fitted maximal effect
# [5] = Primary qHTS for inhibitors of nuclear receptor binding SET domain protein 2 (NSD2) in an RCH-ACV wild type WT cells (2C) (AID 1645877); further: nearly all actives have a fitted effect of over 70% in size; further: potency means the concentration at half of the fitted maximal effect
# [6] = qHTS profiling for inhibitors of Plasmodium falciparum proliferation (AID 504749); further: nearly all actives have a fitted effect of over 60% in size; conditions: P. falciparum in erythrocytes, SYBR Green DNA, 72 h, at 28.7 µM (top of the series)
# Summary of the method: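 Readout was DNA-dye fluorescence from lysed cultures, ex 485/em 535 nm. Parasitized red cells had grown 72 h with compound; data scaled between 0.29 uM artemisinin and DMSO wells and corrected using vehicle-only plates.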
# [7] = molecular target: Cytochrome P450 1A2 (Homo sapiens) (UniProt P05177); assay: p450-cyp1a2 (AID 410; calls by dose curve)
# Cytochrome P450 1A2 (Homo sapiens), sequence (P05177 whole entry, looked up): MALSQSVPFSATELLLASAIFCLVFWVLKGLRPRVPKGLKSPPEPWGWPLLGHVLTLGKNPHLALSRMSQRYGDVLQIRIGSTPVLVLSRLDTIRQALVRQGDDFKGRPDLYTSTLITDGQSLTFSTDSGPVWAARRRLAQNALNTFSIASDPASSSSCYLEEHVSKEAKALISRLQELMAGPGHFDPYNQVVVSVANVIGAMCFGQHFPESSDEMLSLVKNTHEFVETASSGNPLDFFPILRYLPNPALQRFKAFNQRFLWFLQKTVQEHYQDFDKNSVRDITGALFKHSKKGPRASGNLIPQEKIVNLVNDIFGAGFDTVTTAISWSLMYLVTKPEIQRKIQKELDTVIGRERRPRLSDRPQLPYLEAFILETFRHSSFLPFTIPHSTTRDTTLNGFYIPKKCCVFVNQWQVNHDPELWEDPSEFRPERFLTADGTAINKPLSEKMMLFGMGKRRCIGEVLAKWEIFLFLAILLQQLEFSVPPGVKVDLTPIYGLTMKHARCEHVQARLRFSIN
# Summary of the method: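 Human CYP1A2 (20nM) demethylated Luciferin-ME at its Km (100uM) in 100mM KPO4. After 10 min compound preincubation, NADPH regeneration ran the reaction 60 min at room temperature. Luciferin was read by luminescence, normalized to 57 uM furafylline.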
# [8] = Stat Signaling Pathway (AID 446; active means well fitted curve in either direction with a large enough effect, not every such curve was filed as active;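 further: ME-180 cervical cancer cells given 40 pM IL-6 alongside compound; SIE-controlled beta-lactamase reporter measured as 460/530 nm FRET emission ratio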); conditions: ME-180 (cervical carcinoma) SIE beta-lactamase reporter, IL-6 stimulated, 5 h
# Summary of the method: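 IL-6/STAT signaling read in ME-180 cells via an SIE beta-lactamase reporter. Stimulus was 40 pM IL-6 (its AC50) for 5 hrs, so both activation and inhibition register.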
# [9] = molecular target: Glucocorticoid receptor (Homo sapiens) (UniProt P04150); assay: GR-EFC Redistribution (AID 451; calls by dose curve; further: potency means the concentration at half of the fitted maximal effect); conditions: CHO-K1 GR-EFC translocation, beta-gal luminescence, 2 h
# Glucocorticoid receptor (Homo sapiens), sequence (P04150 whole entry, looked up, the tested form may be a part): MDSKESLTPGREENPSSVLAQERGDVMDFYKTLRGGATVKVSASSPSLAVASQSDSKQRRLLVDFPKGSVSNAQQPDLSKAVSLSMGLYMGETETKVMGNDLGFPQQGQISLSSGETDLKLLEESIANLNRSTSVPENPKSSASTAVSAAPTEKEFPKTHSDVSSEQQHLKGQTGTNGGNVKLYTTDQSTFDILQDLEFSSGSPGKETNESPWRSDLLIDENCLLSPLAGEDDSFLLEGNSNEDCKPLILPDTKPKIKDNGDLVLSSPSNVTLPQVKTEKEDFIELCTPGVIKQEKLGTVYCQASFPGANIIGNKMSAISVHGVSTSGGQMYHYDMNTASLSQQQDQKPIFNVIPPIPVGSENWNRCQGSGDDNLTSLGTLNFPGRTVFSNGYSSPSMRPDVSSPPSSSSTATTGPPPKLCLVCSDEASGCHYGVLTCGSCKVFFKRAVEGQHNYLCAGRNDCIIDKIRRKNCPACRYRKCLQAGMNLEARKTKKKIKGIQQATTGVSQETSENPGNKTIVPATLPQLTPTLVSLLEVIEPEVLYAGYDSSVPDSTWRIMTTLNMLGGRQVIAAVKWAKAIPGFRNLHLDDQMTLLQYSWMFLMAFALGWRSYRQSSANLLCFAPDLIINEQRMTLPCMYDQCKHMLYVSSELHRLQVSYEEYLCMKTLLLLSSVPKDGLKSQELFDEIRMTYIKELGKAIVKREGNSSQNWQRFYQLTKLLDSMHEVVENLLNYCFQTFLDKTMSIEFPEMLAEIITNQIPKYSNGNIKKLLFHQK
# Summary of the method: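 CHO-K1 cells expressing nuclear EA and GR-ED fragments of b-gal; compounds titrated up to 46 uM final, 2 h at 37 C. GR nuclear translocation read as complemented b-gal luminescence after 1 h RT detection.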
# [10] = molecular target: Guanine nucleotide-binding protein G(i) subunit alpha-1 (Homo sapiens) (UniProt P63096); assay: qHTS Assay for Inhibitors of RGS12 GoLoco Motif Activity (Green Fluorophore) (AID 879);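 further: negative values mean loss of peptide binding seen as reduced polarization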
# Guanine nucleotide-binding protein G(i) subunit alpha-1 (Homo sapiens), sequence (P63096 whole entry, looked up): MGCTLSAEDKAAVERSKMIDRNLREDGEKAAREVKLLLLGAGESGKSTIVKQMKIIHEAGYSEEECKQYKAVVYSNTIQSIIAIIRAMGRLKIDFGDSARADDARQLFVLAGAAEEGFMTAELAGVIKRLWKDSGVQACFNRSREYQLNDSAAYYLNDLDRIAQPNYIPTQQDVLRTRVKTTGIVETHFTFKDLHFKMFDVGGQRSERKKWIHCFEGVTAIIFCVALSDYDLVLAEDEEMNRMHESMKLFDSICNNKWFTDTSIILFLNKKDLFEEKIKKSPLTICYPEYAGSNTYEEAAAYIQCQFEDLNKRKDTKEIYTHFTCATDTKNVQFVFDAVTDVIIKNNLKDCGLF
# Summary of the method: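 Fluorescence polarization assay: 50 nM Gαi1 with 10 nM FITC-labeled RGS12 GoLoco peptide in 10 mM Tris pH 7.5, 150 mM NaCl, 0.1 mM GDP, 0.05% NP40, 10 min at room temperature with compound.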
# [11] = molecular target: Pyruvate kinase (Leishmania mexicana) (UniProt Q27686); assay: qHTS Validation Assay for Inhibitors of Leishmania Mexicana Pyruvate Kinase (AID 945)
# Pyruvate kinase (Leishmania mexicana), sequence (Q27686 2-499 E452W): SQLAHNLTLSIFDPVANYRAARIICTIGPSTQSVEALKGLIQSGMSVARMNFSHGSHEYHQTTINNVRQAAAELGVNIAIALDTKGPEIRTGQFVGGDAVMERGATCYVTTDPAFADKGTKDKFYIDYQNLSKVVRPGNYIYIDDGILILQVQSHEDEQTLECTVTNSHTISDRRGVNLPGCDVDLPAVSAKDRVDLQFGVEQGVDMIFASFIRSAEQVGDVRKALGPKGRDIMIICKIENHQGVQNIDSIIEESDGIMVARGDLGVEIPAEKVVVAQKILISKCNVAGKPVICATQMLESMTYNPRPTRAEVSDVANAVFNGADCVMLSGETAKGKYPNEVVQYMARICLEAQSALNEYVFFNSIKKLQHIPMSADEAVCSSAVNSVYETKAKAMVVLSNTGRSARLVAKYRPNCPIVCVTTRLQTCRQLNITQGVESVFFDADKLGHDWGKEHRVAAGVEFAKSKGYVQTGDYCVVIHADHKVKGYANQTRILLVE
# Summary of the method: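 Eight-point qHTS titrations; enzyme 0.2 nM LmPYK (E451W mutant); substrates 0.5 mM PEP, 0.1 mM ADP; 7 mM MgCl2; 1 h room temperature; PKLight luminescence normalized to neutral control.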
# [12] = molecular target: Pyruvate kinase PKM (Homo sapiens) (UniProt P14618); assay: qHTS Assay for Activators of Human Muscle Pyruvate Kinase (AID 954; active means well fitted curve in the direction sought with a large enough effect, not every such curve was filed as active)
# Pyruvate kinase PKM (Homo sapiens), sequence (P14618 whole entry, looked up): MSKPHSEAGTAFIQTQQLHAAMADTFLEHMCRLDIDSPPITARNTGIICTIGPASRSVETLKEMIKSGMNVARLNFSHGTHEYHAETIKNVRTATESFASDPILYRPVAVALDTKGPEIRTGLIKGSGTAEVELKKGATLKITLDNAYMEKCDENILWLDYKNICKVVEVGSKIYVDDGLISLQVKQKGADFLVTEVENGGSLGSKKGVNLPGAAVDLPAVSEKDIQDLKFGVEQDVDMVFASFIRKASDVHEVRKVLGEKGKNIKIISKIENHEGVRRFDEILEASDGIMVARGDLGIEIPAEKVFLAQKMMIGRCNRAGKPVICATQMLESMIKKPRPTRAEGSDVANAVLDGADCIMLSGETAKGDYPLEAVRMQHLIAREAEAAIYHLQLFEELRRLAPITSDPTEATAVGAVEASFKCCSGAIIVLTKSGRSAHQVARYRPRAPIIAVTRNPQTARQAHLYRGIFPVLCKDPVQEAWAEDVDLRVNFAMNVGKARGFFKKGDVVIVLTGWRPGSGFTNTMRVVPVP
# Summary of the method: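 Enzyme was run at intermediate activity so both inhibitors and activators could be detected. ATP formed from ADP and PEP by 0.1 nM human PKM2 during a 1 h room-temperature incubation was quantified by coupled luciferase luminescence.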
# [13] = molecular target: Alpha-galactosidase A (Homo sapiens) (UniProt P06280); assay: Counterscreen for Glucocerebrosidase Inhibitors: qHTS Assay for Human alpha-Galactosidase at pH 4.5 (AID 992)
# Alpha-galactosidase A (Homo sapiens), sequence (P06280 whole entry, looked up): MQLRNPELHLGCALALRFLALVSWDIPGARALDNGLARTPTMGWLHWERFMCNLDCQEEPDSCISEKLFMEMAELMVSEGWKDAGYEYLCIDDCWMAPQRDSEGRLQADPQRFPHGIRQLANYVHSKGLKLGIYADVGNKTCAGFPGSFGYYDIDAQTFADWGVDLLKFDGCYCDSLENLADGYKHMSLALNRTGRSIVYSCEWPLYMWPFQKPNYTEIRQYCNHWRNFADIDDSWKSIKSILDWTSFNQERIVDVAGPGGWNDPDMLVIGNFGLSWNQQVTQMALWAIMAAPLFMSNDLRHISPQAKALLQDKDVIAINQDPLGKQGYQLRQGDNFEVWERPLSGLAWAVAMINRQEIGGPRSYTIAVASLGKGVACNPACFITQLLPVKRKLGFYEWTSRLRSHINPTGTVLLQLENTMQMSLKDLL
# Summary of the method: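 Read-out is 4-methylumbelliferone fluorescence (365 nm excitation, 440 nm emission) after a pH 10 NaOH/glycine stop. Reactions held 2 nM enzyme and 80 uM substrate at pH 4.5 for 20 min at room temperature.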
# [14] = qHTS for differential inhibitors of proliferation of Plasmodium falciparum line 7G8 (AID 1815);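 further: parasite growth measured after three days of incubation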; further: potency means the concentration at half of the fitted maximal effect
# [15] = qHTS for differential inhibitors of proliferation of Plasmodium falciparum line GB4 (AID 1816); conditions: Potency: Plasmodium falciparum GB4 proliferation inhibition;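 further: parasite growth measured after 72 h incubation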
# [16] = qHTS for differential inhibitors of proliferation of Plasmodium falciparum line D10 (AID 1877);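 further: parasites grown with compound for 72 h before DNA staining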
# [17] = qHTS for differential inhibitors of proliferation of Plasmodium falciparum line W2 (AID 1883); conditions: Potency: Plasmodium falciparum W2 proliferation inhibition;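 further: parasites grown with compound for 72 h before lysis and staining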; further: potency means the concentration at half of the fitted maximal effect
# [18] = qHTS for differential inhibitors of proliferation of Plasmodium falciparum line HB3 (AID 1886); conditions: Potency: Plasmodium falciparum HB3 proliferation inhibition;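 further: parasites grown with compound for 72 h before SYBR Green readout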
# [19] = Validation screen for small molecules that induce DNA re-replication in SW480 colon adenocarcinoma cells (AID 504364)
# Summary of the method: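 SW480 cells seeded at 250 per well were exposed to compound or DMSO for 48 hr at 37 C, 5% CO2, then stained with Hoechst for 40 min. DNA content per nucleus was imaged (405 nm ex, 500-530 nm em).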
smiles,measurement,setting,value
CN(C(=O)CNC(=O)/C=C/c1cccc(Cl)c1)C1CCS(=O)(=O)CC1,Potency,[1],inactive
same,Potency,[2],inactive
same,Potency,[3],inactive
CN1C(=O)N(c2cc(Cl)cc(Cl)c2)C(=O)[C@]12CN(Cc1cc(C(=O)O)cs1)C[C@H]2c1ccc(C#N)cc1,Potency,[1],inactive
same,Potency,[2],inactive
NC(=S)N/N=C/c1ncccc1N,Potency,[1],inactive
same,Potency,[2],inactive
C/C=C(/C)C(=O)O[C@H]1C(C)=CC23C(=O)C(C=C(CO)[C@@H](O)[C@]12O)[C@H]1[C@@H](C[C@H]3C)C1(C)C (some centres undefined),Potency,[1],inactive
same,Potency,[2],inactive
CCC(=C/[C@H](C)C/C=C/C(C)=C/[C@@H](C)C(=O)[C@@H](C)[C@H](O)[C@@H](C)C/C(C)=C/C(=O)O)/C=C/[C@@H]1OC(=O)C=C[C@@H]1C,Potency,[4],4.2 nM (active)
same,Potency,[5],4.2 nM (active)
same,Potency,[2],inactive
same,Potency,[3],10100 nM (active)
COc1cc(=C2C=c3ccccc3=N2)[nH]/c1=C/c1[nH]c(C)cc1C,Potency,[4],inactive
same,Potency,[5],inactive
same,Potency,[2],inactive
CCS(=O)(=O)Nc1ccc(Oc2ccc(F)cc2F)c(-c2cn(C)c(=O)c3[nH]ccc23)c1,Potency,[4],13.2 nM (active)
same,Potency,[5],7.4 nM (active)
same,Potency,[2],inactive
same,Potency,[3],inactive
C=C1/C(=C\C=C2/CCC[C@]3(C)[C@@H]([C@H](C)CCCC(C)(C)O)CC[C@@H]23)C[C@@H](O)C[C@@H]1O,Potency,[4],20.9 µM (active) and 18.6 µM (active)
same,Potency,[5],16600 nM (active)
same,Potency,[2],inactive
same,Potency,[3],inactive
same,"activity, negative = inhibition",[6]; parasite line A,-3.09%
same,"activity, negative = inhibition",[6]; parasite line B,-9.52%
Cc1cc(O)c(-c2ccc([C@@H](C)CN)cc2)c2c1[nH]c(=O)c1sccc12,Potency,[4],inactive
same,Potency,[5],inactive
same,Potency,[2],inactive
Nc1nc2c(c(=O)[nH]1)N1CN(c3ccc(C(=O)N[C@@H](CCC(=O)O)C(=O)O)cc3)CC1CN2 (some centres undefined),Potency,[4],833 nM (active)
same,Potency,[5],742 nM (active)
same,Potency,[2],inactive
same,Potency,[3],inactive
NS(=O)(=O)Oc1ccc2c3c(c(=O)oc2c1)CCCCC3,Potency,[1],inactive
same,Potency,[2],4090 nM (active)
CC#CC(=O)N1CC[C@@H](n2c(=O)n(-c3ccc(Oc4ccccc4)cc3)c3c(N)ncnc32)C1,Potency,[4],6610 nM (active)
same,Potency,[5],16600 nM (active)
same,Potency,[2],inactive
same,Potency,[3],inactive
CO[C@H]1/C=C/O[C@@]2(C)Oc3c(C)c(O)c4c(O)c(c5c(c4c3C2=O)=NC2(CCN(CC(C)C)CC2)N=5)NC(=O)/C(C)=C/C=C/[C@H](C)[C@H](O)[C@@H](C)[C@@H](O)[C@@H](C)[C@H](OC(C)=O)[C@@H]1C,Potency,[1],inactive
same,Potency,[2],inactive
CC(C)n1c(/C=C/[C@H](O)C[C@H](O)CC(=O)O)c(-c2ccc(F)cc2)c2ccccc21,Potency,[1],inactive
same,Potency,[2],inactive
same,Potency,[3],inactive
C[C@@H](O)[C@@H]1NC(=O)[C@H](CCCCN)NC(=O)[C@@H](Cc2c[nH]c3ccccc23)NC(=O)[C@H](Cc2ccccc2)NC(=O)[C@@H](NC(=O)[C@H](N)Cc2ccccc2)CSSC[C@@H](C(=O)N[C@H](CO)[C@@H](C)O)NC1=O,Potency,[1],inactive
same,Potency,[2],inactive
O=c1cc(N2CCOCC2)oc2c(-c3ccc4c(c3)OCCO4)csc12,Potency,[4],590 nM (active)
same,Potency,[5],590 nM (active)
same,Potency,[2],inactive
same,Potency,[3],inactive
N#CCC1(n2cc(-c3ncnc4[nH]ccc34)cn2)CN(C2CCN(C(=O)c3ccnc(C(F)(F)F)c3F)CC2)C1,Potency,[5],18600 nM (active)
same,Potency,[3],20200 nM (active)
CN(C)Cc1ccc(S(=O)(=O)n2ccc(/C=C/C(=O)NO)c2)cc1,Potency,[4],1860 nM (active)
same,Potency,[5],1860 nM (active)
same,Potency,[3],inactive
Cc1cc(Oc2ccc3nc(COc4ccc(CC5SC(=O)NC5=O)cc4)n(C)c3c2)cc(C)c1N (centres undefined),Potency,[1],inactive
same,Potency,[2],inactive
CN1CCN(c2ccc(Nc3ncc4cc(C#N)c(=O)n(C5CCCC5)c4n3)cc2)CC1,Potency,[4],590 nM (active)
same,Potency,[5],525 nM (active)
same,Potency,[2],inactive
same,Potency,[3],inactive
N#C/C(=C1/Nc2ccccc2S1)c1ccnc(OCc2ccc(CN3CCOCC3)cc2)n1,Potency,[1],inactive
same,Potency,[2],inactive
C[C@H]1CN(C2COC2)CCN1c1ccc(Nc2cc(-c3ccnc(N4CCn5c(cc6c5CC(C)(C)C6)C4=O)c3CO)cn(C)c2=O)nc1,Potency,[1],inactive
same,Potency,[2],inactive
C=CC(=O)Nc1cc(N2CCN(CC)CC2)ccc1Nc1cc(N(C)C(=O)Nc2c(Cl)c(OC)cc(OC)c2Cl)ncn1,Potency,[1],inactive
same,Potency,[2],inactive
same,Potency,[3],inactive
CO[C@@H]1[C@@H](O)[C@H](O)[C@@H](n2c3c(Cl)cccc3c3c4c(c5c6cccc(Cl)c6[nH]c5c32)C(=O)NC4=O)O[C@H]1CO,Potency,[4],934 nM (active)
same,Potency,[5],525 nM (active)
CC(C)Oc1ccc(-c2nn([C@@H](C)c3oc4ccc(F)cc4c(=O)c3-c3cccc(F)c3)c3ncnc(N)c23)cc1F,Potency,[1],inactive
same,Potency,[2],inactive
same,Potency,[3],inactive
COC(=O)N(CC(=O)O)Cc1cccc(OCc2nc(-c3ccc(Cl)cc3)oc2C)c1,Potency,[1],inactive
same,Potency,[2],inactive
C[C@@H]1Cc2c([nH]c3ccccc23)[C@@H](c2c(F)cc(/C=C/C(=O)O)cc2F)N1CC(C)(C)F,Potency,[1],inactive
same,Potency,[2],inactive
CN1C[C@@H]2c3ccccc3Oc3ccc(Cl)cc3[C@H]2C1,Potency,[1],inactive
same,Potency,[2],inactive
CC[C@@H](Oc1cccc(CN(CCCOc2ccc(OC)cc2)c2nc3ccccc3o2)c1)C(=O)O,Potency,[1],inactive
same,Potency,[2],inactive
O=C(CCc1ccc(O)cc1)c1c(O)cc(O)cc1O[C@@H]1O[C@H](CO)[C@@H](O)[C@H](O)[C@H]1O,Potency,[4],inactive
same,Potency,[2],inactive
CN(C)CCOc1ccc(-c2nc(-c3ccc4c(c3)CC/C4=N\O)c(-c3ccncc3)[nH]2)cc1,Potency,[4],16600 nM (active)
same,Potency,[5],10500 nM (active)
same,Potency,[2],inactive
same,Potency,[3],inactive
NC(=O)c1cnc2[nH]ccc2c1NC1C2CC3C[C@H]1CC(O)(C3)C2 (some centres undefined),Potency,[4],9340 nM (active)
same,Potency,[5],9340 nM (active)
same,Potency,[2],inactive
same,Potency,[3],inactive
O=C1NC(=O)[C@@H](c2c[nH]c3ccccc23)[C@H]1c1cn2c3c(cccc13)CCC2,Potency,[4],1180 nM (active)
same,Potency,[5],934 nM (active)
same,Potency,[2],inactive
NCCC(=O)NCCc1cnc[nH]1,Potency,[7],inactive
same,"activity, negative = inhibition",[8]; at 17.2 µM (top of the series),9.79%
same,"activity, negative = inhibition",[8]; at 38 µM (top of the series),-27.3%
same,Potency,[9],> 46000 nM and > 20600 nM
same,outcome,[10],inactive
same,Potency,[11],inactive
same,outcome,[12],inactive
same,outcome,[13],inactive
same,Potency,[14],inactive
same,Potency,[15],inactive
same,Potency,[16],inactive
same,Potency,[17],inactive
same,Potency,[18],inactive
same,outcome,[19],inactive
CN1C2CC(OC(=O)C(CO)c3ccccc3)CC1C1OC12 (centres undefined),Potency,[14],inactive
same,Potency,[16],inactive
same,Potency,[18],inactive
CNC(=O)[C@H]1O[C@@H](n2cnc3c(NCc4cccc(I)c4)ncnc32)[C@H](O)[C@H]1O,Potency,[14],7940 nM (active)
same,Potency,[17],8910 nM (active)
same,outcome,[19],inactive
